# Compounds with a hit are over-represented: about 4.6% of the library has one in this group of screens.
# PfHsp90 yeast 2 = reduces growth (ATP signal) of yeast expressing P. falciparum Hsp90 | S. cerevisiae expressing PfHsp90, BacTiter-Glo ATP, 48 h; yeast lacking PDR1 and PDR3 efflux regulators | AID 504621 | 310,000 compounds, 0.32% hits | inhibition, % at 9.4 µM;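 active = every replicate shows inhibition above about 80%, whatever the replicate mean, limit read from the data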;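 note: 0% = DMSO neutral controls and 100% = 20 µM radicicol positive controls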
# tim23-1 inh = inhibits growth of tim23-1 mutant yeast. S. cerevisiae tim23-1 growth, BacTiter-Glo luminescence, 24 h. inhibition, % at 20 µM. 330,000 compounds, 1.3% hits. AID 463212;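 active = growth inhibition of the mutant yeast at or above 50%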;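 note: temperature-sensitive mutant grown at 25 °C; plate controls were DMSO-treated mutant yeast for no effect and medium wells lacking yeast for full effect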
# TIM10 inh = TIM10 yeast growth inhibition; S. cerevisiae TIM10 strain growth, BacTiter-Glo luminescence, 24 h; inhibition, % at 10 µM; 330,000 compounds, 1.4% hits;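 active = inhibition of 40% or more at the single tested concentration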;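 note: wild-type TIM10 isogenic control strain grown at permissive 25 °C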
# NALP3 yeast inh = blocks the NALP3 inflammasome reconstituted in yeast; 330,000 compounds, 0.39% hits; inhibition, % at 10 µM; Yeast reconstituted NLRP3/ASC/caspase-1, beta-gal luminescence, 24 h;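 active = inhibition of 50% or more; inactive = inhibition below 50%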;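 note: plate controls were induced DMSO wells for no effect and uninduced yeast grown without galactose for full effect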
# tim10-1 inh = growth inhibitors of tim10-1 mutant yeast. S. cerevisiae tim10-1 ts strain growth, BacTiter-Glo, 24 h. inhibition, % at 20 µM. 330,000 compounds, 2.2% hits;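 active = inhibition of at least 40%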;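 note: mutant grown at 25 °C; 0% = DMSO wells with yeast and 100% = wells holding no yeast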
# SKKanGAS inh = inhibitors of SKKanGAS S. pyogenes growth in kanamycin (SK-promoter or general growth effect); BacTiter-Glo, 6 h; 300,000 compounds, 1.3% hits; inhibition, % at 7.5 µM;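 active = mean replicate score, as percent of positive control median, at least 50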;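 note: strain carries kanamycin resistance gene driven by streptokinase promoter and grows in 40 µg/ml kanamycin; loss of luminescence reflects streptokinase promoter inhibition or plain growth inhibition; 0% = median of DMSO wells and 100% = positive control at its reference dose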
# TIM10 conf = confirmation of TIM10 yeast growth inhibitors; S. cerevisiae tim10 strain growth, BacTiter-Glo luminescence, 24 h; 4,600 compounds, 63% hits; inhibition, % at 10 µM; shares compounds with TIM10 inh; AID 463215;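 active = inhibition of yeast growth at or above a set limit in either of two replicates at 10 µM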;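 note: this counterscreen used the strain with wild-type TIM10; 0% = yeast with DMSO and 100% = medium wells lacking yeast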
# tim23-1 conf = confirmation of tim23-1 mutant yeast growth inhibitors. shares compounds with tim23-1 inh. S. cerevisiae tim23-1 growth, BacTiter-Glo luminescence, 24 h. inhibition, % at 20 µM. 4,400 compounds, 83% hits;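 active = inhibition above about 39% in either of two replicate wells at 20 µM, limit read from the data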;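 note: temperature-sensitive tim23-1 mutant grown at 25 °C; 0% = DMSO wells with yeast and 100% = medium wells without yeast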
# Active calls of the source: *; / = no result shown.
SMILES,PfHsp90 yeast 2,tim23-1 inh,TIM10 inh,NALP3 yeast inh,tim10-1 inh,SKKanGAS inh,tim23-1 conf,others
CCC(C)NC(=O)c1c(N)n(CCCOC)c2nc3ccccc3nc12 (stereo not given),-7,53*,25,11,39,5,48*,
O=C(OCC(=O)c1ccc([N+](=O)[O-])cc1)/C(=C/c1ccc(Cl)cc1)NC(=O)c1ccccc1,-8,31,45*,2,35,14,/,TIM10 conf=23
COc1ccc2[nH]c(C)c(CCNCc3cc(OC)c4c(c3)OCO4)c2c1,3,5,-2,14,6,/,/,
COc1ccc2c(c1)c(C(=O)C(C)N1CCCCC1)c(C)n2C (stereo not given),8,-9,-6,9,21,3,/,
COP(=O)(OC)/C(C=O)=N/Nc1ccc([N+](=O)[O-])cc1,7,52*,10,16,9,1,50*,
COc1ccc(CCNC(=O)c2c(N)n(CCN3CCOCC3)c3nc4ccccc4nc23)cc1,24,21,1,3,31,50*,/,
CC1CCCC(C)N1/N=C/c1c[nH]c2ccc(Br)cc12 (stereo not given),19,11,42*,5,34,0,/,TIM10 conf=-38
CN1C(=O)C(C)(C2=CCCCC2)C(=O)NC1=S (stereo not given),12,/,/,/,/,/,/,
Cc1c(C)c2ccc(OCC(=O)N3CCC(C(=O)O)(c4ccccc4)CC3)c(C)c2oc1=O,1,12,-4,10,22,8,/,
Cc1ccccc1-n1c(/C=C/c2ccccn2)nc2ccccc2c1=O,1,52*,7,18,34,-8,43*,
CCOC(=O)N(c1ccccc1)P1(=S)OCCO1,9,6,-9,4,-1,-2,/,
CC(C)c1ccccc1NC1=NCCCS1,1,11,12,2,-5,-5,/,
Cn1cccc1/C=C1/C(=O)NC(=S)N(Cc2ccc(F)cc2)C1=O,-31,-5,84*,19,-10,9,/,TIM10 conf=86*
CN1CCC(c2c[nH]c3ccc(O)cc23)CC1,-1,/,/,/,/,/,/,
CC1C=CCCC12C(=O)NC(=O)NC2=O (stereo not given),-28,/,/,/,/,/,/,
CCOC(=O)c1cccc(-[n+]2c(-c3ccccc3)cc(-c3ccccc3)cc2-c2ccccc2)c1,5,2,19,17,17,-7,/,
O=c1c(C=NCc2cccs2)c(O)n(C2CCCCC2)c(=O)n1C1CCCCC1,-1,11,19,17,16,14,/,
O=C(COC(=O)Cc1ccccc1)NNC(=O)c1ccc([N+](=O)[O-])cc1,-9,5,3,7,-3,/,/,
CC1CCC(C(C)C)C(OC(=O)COC(=O)c2ccccc2N)C1 (stereo not given),-2,10,-3,1,28,67*,/,
COc1ccc(CN2Cc3cnnn3-c3ccccc3C2C#N)cc1 (stereo not given),-9,/,/,/,/,/,/,
C[C@]12CCC3C(CC[C@H]4C[C@H](O)CC[C@]34C)C1CC(=O)[C@@H]2O (stereo not given in full),-14,22,-19,49,-5,/,/,
Cc1ccc(-c2nn(Cc3ccccc3)cc2C=O)cc1C,-58,53*,52*,23,31,-4,58*,TIM10 conf=55*
O=c1[nH]c(=S)n(CCC2=CCCCC2)c(O)c1/C=N/N1CCOCC1,/,52*,36,11,37,6,37*,
CC(C)C(=O)c1cn(Cc2ccc(C#N)cc2)c2ccccc12,16,18,41*,-17,25,-1,/,TIM10 conf=8
NC(=S)N/N=C/c1coc2ccccc2c1=O,-12,22,29,-7,10,-4,/,
SMILES,PfHsp90 yeast 2,tim23-1 inh,TIM10 inh,NALP3 yeast inh,tim10-1 inh,SKKanGAS inh,tim23-1 conf,others
Cc1ccc(-c2cc(-c3ccccc3)cc(-c3ccccc3)[n+]2-c2ccccc2)cc1,-13,21,41*,30,24,-4,/,TIM10 conf=35*
CC(C)(C)N(NC(=O)c1ccccc1)C(=O)c1ccccc1,3,-10,40*,4,-3,-3,/,TIM10 conf=-3
O=c1c2ccccc2nc(/C=C/c2ccccc2)n1-c1ccccc1O,4,51*,18,16,25,18,44*,
O=C1N[C@H](Cc2ccccc2)C(=O)N2[C@@H]3[C@H](C[C@@H]12)c1ccccc1N3OOSc1ccccc1,1,24,41*,13,31,-1,/,TIM10 conf=25
CC1(C)OC(c2ccccc2)=C/C(=C/C=C2C(=O)NC(=S)NC2=O)O1,/,57*,21,15,25,-5,63*,
O=C(CSC1c2ccccc2-c2ccccc21)N/N=C/c1ccccc1O,-41,52*,47*,24,29,5,58*,TIM10 conf=58*
CN(CCc1nnc(N)s1)[N+](=O)[O-],-1,6,1,24,2,-6,/,
CCCCCCN=Cc1c(O)n(C)c(=O)n(C)c1=O,/,16,-7,12,14,-6,/,
COc1cc(-n2c(=S)[nH]c3ccccc3c2=O)c(Cl)cc1Cl,/,52*,23,19,25,1,38,
CCN(CC)C(=O)c1ccc(NC(=O)CCCSc2ccccc2)cc1,13,16,-37,10,6,1,/,
C[C@]12CCC3C(CC[C@H]4C[C@@H](O)CC[C@]34C)C1C[C@@H](O)[C@@H]2O (stereo not given in full),-6,/,/,/,/,/,/,
Oc1cc(Cl)c(Cl)c(Cl)c1,-7,/,/,/,/,/,/,
